In PubChem BioAssay AID485294 (National Center for Advancing Translational Sciences (NCATS), 2010):
Out of some 370,000 compounds screened, about 150 (0.041%) were called active. A call without a number means that no potency is given here. Inconclusive results (about 14%) are left out. The call rests on the fitted dose curve; in most records, active means well fitted inhibition curve with a large enough effect; inconclusive means small, poorly fitted or top-dose-only effect; inactive means flat fitted curve, though single readings scatter. The full list was thinned out, with actives kept by preference.

biological target: Beta-lactamase (Escherichia coli (strain K12)) (UniProt P00811); experiment: qHTS Inhibitors of AmpC Beta-Lactamase (assay with detergent); conditions: AmpC hydrolysis of nitrocefin, absorbance 480 nm, 0.01% Triton; series mostly up to 114 µM; further: nearly all actives have a fitted effect of over 25% in size
Sequence (P00811 whole entry, looked up): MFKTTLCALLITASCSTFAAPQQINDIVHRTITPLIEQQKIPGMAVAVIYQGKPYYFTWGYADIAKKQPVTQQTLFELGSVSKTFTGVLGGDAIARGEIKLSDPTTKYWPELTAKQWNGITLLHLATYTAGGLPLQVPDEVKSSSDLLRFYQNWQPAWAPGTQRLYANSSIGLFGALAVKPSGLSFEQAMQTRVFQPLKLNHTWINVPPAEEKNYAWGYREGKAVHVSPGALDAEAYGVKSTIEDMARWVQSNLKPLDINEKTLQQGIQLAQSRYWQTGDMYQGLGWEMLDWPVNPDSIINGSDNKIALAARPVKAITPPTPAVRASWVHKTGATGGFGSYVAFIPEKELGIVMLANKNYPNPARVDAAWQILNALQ
Protocol: NIH Molecular Libraries Probe Production Network [MLPCN] NIH Chemical Genomics Center [NCGC] Assay Provider: Professor Brian Shoichet, UCSF Assay Overview: This aggregation profiling approach exploits the sensitivity of aggregate formation to detergent. Inhibition of b-lactamase is measured in the presence and absence of 0.01% Triton X-100. This particular assay had the prescence of 0.01% Triton X-100. See Pubchem assay "Promiscuous and Specific Inhibitors of AmpC Beta-Lactamase (assay without detergent)" for related screen. Compounds that inhibit only in the absence of detergent are considered likely promiscuous aggregators. A screen of 1,030 compounds was performed in Brian Shoichet's lab in 96-well format. AmpC activity was measured by following the absorbance at 480 nm. Nitrocefin is a chromogenic substrate: while nitrocefin is yellow (lmax 390 nm), the product of its hydrolysis is red (lmax 486 nm, 17,000 M-1). AmpC beta lactamase was provided by Shoichet Lab, UCSF.
Buffer: 20 mM phosphate buffer, pH 7.0 Triton X-100: No Detergent screen: 0.0001%, Detergent screen: 0.01%. Reagents/Controls: Buffer in columns 3 and 4 as negative control (no enzyme). 5.3 nM AmpC in columns 1, 2, 5-48. Titration of UCSF compound 9 control (from 10 mM, then 1:2) pin-transferred to column 2. Column 1 is neutral (100% activity). Assay Steps: Six uL of reagents were dispensed to 1536-well Greiner black clear bottom plates. Compounds and controls (23 nL) were transferred via Kalypsys PinTool. The plates were incubated for 15 min at room temperature, and then 2 uL of 800 uM solution of nitrocefin was added to start the reaction. The plates were immediately transferred to and read every 20 seconds for 4 min on ViewLux (Perkin-Elmer) High-throughput CCD imager using 480 nm absorbance protocol. During dispense, reagent bottles were kept submerged into 4 deg C water bath. Keywords: NIH Roadmap, MLSCN, MLI, MLSMR, qHTS, NCGC, AmpC Beta-Lactamase, Aggregation
Potency means the concentration at half of the fitted maximal effect.

| Structure (SMILES) | Potency |
| --- | --- |
| N#Cc1cccc(CN2CCC(=O)N(CCO)CC2)c1 | inactive |
| COc1ccc(C(=O)ON=C2c3ccccc3-c3ccccc32)cc1OC | inactive |
| Cc1ccccc1C(=O)Nc1ccccc1NC(=O)c1ccccc1C | inactive |
| COc1ccc(OCCCn2c(C3CC(=O)N(c4ccc(F)cc4)C3)nc3ccccc32)cc1 (stereo unspecified) | inactive |
| CCn1c(C(=O)Nc2cc(Cl)ccc2C)cc2sc(Cl)cc21 | inactive |
| Cc1ccc(N(C(=O)CNC(=O)c2ccco2)C(C(=O)NC2CCCC2)c2ccncc2)cc1 (stereo unspecified) | 14.1 µM (active) |
| Cc1ccc2cccc(NC(=O)c3ccc(OC(C)C)cc3)c2n1 | inactive |
| O=P(O)(CN1CCCCCC1)C1Cc2ccccc2C1 | 50.1 µM (active) |
| O=P(O)(CN1CCCCC1)CN1CCCCC1 | inactive |
| CCOc1ccc(NC(=O)CCc2c(C)nn(-c3ccc(N4CCCC4)nn3)c2C)cc1 | inactive |
| CCOc1cc(CNC(=O)c2sc3ncnc(N(C)C4CCCCC4)c3c2C)ccc1OC | inactive |
| O=C1OC(NC(=O)c2ccccc2)C(N2CCOCC2)=C1Cl (stereo unspecified) | inactive |
| COc1ccc(Cn2ccnc2SCC(=O)Nc2ccc3c(c2)OCO3)cc1 | inactive |
| CC1CCCN(S(=O)(=O)c2ccc3[nH]c(=O)cc(C(=O)NCCc4ccc(Cl)cc4)c3c2)C1 (stereo unspecified) | inactive |
| CCOC(=O)c1ccc(N2C(=O)c3[nH]nc(-c4ccccc4)c3C2c2ccc(C(C)C)cc2)cc1 (stereo unspecified) | inactive |
| CCn1cc(C(=O)N2CCN(c3cc(C)ccc3C)CC2)c(=O)c2cc(S(=O)(=O)N(C)C3CCCCC3)ccc21 | inactive |
| Cc1ccc(NC(=O)c2cc3cc(C)ccc3n2C)cc1 | inactive |
| O=C(Nc1ccc2nc(SCCOc3ccccc3)sc2c1)c1ccco1 | inactive |
| COC(=O)c1c(NC(=O)c2cc(=O)c3c(C)cc(C)cc3o2)sc2c1CCCC2 | inactive |

| Structure (SMILES) | Potency |
| --- | --- |
| Cc1ccc2nc(-c3ccc(C)c(NC(=O)Cc4ccccc4)c3)oc2c1 | inactive |
| COCCCNC(=O)c1c(NC(=O)c2cc(=O)c3cc(C)c(C)cc3o2)sc2c1CCCC2 | inactive |
| CC(=O)c1cccc(NC(=O)CSc2nc3c(c(=O)[nH]2)CCC3)c1 | inactive |
| CC(C)Sc1nnc([C@H](Cc2ccccc2)NC(=O)OC(C)(C)C)o1 | inactive |
| CCCCn1cc(S(=O)(=O)c2ccc(OCC)cc2)c(=O)c2cc(OC)c(OC)cc21 | inactive |
| Cc1ccc(-n2c3nc(=O)[nH]c(=O)c-3cc3c(Cl)cccc32)cc1 | inactive |
| Cc1oc2ncnc(N3CCOCC3)c2c1C(=O)NCCc1ccccc1 | inactive |
| O=C(COc1ccccc1)OCc1cc(=O)n2nc(-c3cccs3)sc2n1 | inactive |
| CCc1ccc(N2C(=O)CN(S(=O)(=O)CC)CC2(C)C(=O)NC2CCCCC2)cc1 (stereo unspecified) | inactive |
| Cc1ccc(-c2cn3c(n2)sc2cc(C(=O)NCc4cccs4)ccc23)c(C)c1 | inactive |
| Cn1c(=O)sc2cc(NS(=O)(=O)c3ccc(C(C)(C)C)cc3)ccc21 | inactive |
| COc1ccc(NC(=O)CCN2CCN(CCO)CC2)cc1 | inactive |
| Cc1c(C(=O)N2CCCC2)oc2c1-c1nn(CC(=O)NCc3ccc(OC(C)C)cc3)cc1CC2 | inactive |
| COc1ccc(OC)c(NC(=O)Cn2c(=O)n(Cc3ccccc3)c(=O)c3ccccc32)c1 | inactive |
| CCOc1ccc(-c2n[nH]c3c2C(c2ccccc2OC)N(c2ccc(Br)cc2)C3=O)cc1 (stereo unspecified) | inactive |
| Cc1csc2nc(COC(=O)c3ccccc3NC(=O)c3ccccc3Cl)cc(=O)n12 | inactive |
| O=C(COc1ccccc1F)Nc1ccc(C(=O)OCc2cc(=O)n3nc(C4CC4)sc3n2)cc1 | inactive |
| Nc1ccc2nc3c(=O)[nH]c(=S)[nH]c3nc2c1 | 50.1 µM (active) |
| COc1cccc(N(C(=O)CNC(=O)c2ccco2)C(C(=O)NC2CCCCC2)c2cccnc2)c1 (stereo unspecified) | inactive |

| Structure (SMILES) | Potency |
| --- | --- |
| Cc1ccc(S(=O)(=O)c2c(Nc3cccc(Cl)c3)sc(C(=O)c3ccc4c(c3)OCO4)c2N)cc1 | inactive |
| CCOC(=O)c1ccc(NC(=O)CCS(=O)(=O)c2ccc(C)cc2)cc1 | inactive |
| O=C(Nc1ccc(Br)cc1)c1ccc(Br)c(S(=O)(=O)NCc2ccccc2)c1 | inactive |
| CCOc1ccc(C(=O)/C=C/c2cn(CC(O)CN3CCCCCC3)c3ccccc23)cc1 (stereo unspecified) | inactive |
| CC(C)(C)c1cc(CN2CCN(CCC#N)CC2)cc(C(C)(C)C)c1O | 35.5 µM (active) |
| CCOC(=O)c1nnn(CC(=O)NC(=O)Nc2ccccc2F)c1C(=O)OCC | inactive |
| Cc1c(-c2nc(-c3ccc4c(c3)OCO4)no2)nnn1-c1ccc(Br)cc1F | inactive |
| COc1ccc(CCNC(=O)Cn2c(=O)cc(C(F)(F)F)c3c(C)nn(C)c32)c(OC)c1 | inactive |
| CCOC(=O)c1sc(NC(=O)/C=C/c2ccc(C(C)C)cc2)c(C(=O)OCC)c1C | inactive |
| Cc1ccc(-c2cnc(NCc3ccc(C(C)C)cc3)n2C)cc1 | inactive |
| O=C(CCc1ccccc1)NCc1ccc2c(c1)CCN2C(=O)c1ccccc1 | inactive |
| CCOC(=O)c1scc(-c2ccc(C)cc2)c1S(=O)(=O)Nc1cc(C)ccc1C | inactive |
| COc1ccc(-c2cc(C(F)(F)F)nc(SCC(=O)N(C)Cc3ccccc3)n2)cc1OC | inactive |
| O=S(=O)(NCC(c1ccccc1)N1CCc2ccccc21)c1ccccc1 (stereo unspecified) | inactive |
| O=C(CC(NCc1cccnc1)C(=O)O)Nc1ccc(O)cc1 (stereo unspecified) | inactive |
| COc1cc(NC(=O)c2noc3c2CSc2ccccc2-3)cc(OC)c1OC | inactive |
| CCOc1ccc(/C=C(\C#N)c2nc3ccccc3c(=O)[nH]2)cc1OC | inactive |
| CCOc1cc(C2C(C(=O)OC)=C(C)NC3=C2C(=O)c2ccccc23)ccc1O (stereo unspecified) | inactive |
